From PubChem BioAssay AID1851 (National Center for Advancing Translational Sciences (NCATS), 2009) come the findings set out here.

The campaign covered roughly 16,000 compounds. About 4,000 (25%) were called active. About 26% were inconclusive and are not listed. The list is a sample of the results. Values without a mark were called inactive. Calls follow the shape of the dose curve; as a rule, active = well fitted curve in the direction sought with a large enough effect; inconclusive = small, poorly fitted or top-dose-only effect, or effect the other way; inactive = no such curve, though single readings can be large or run the other way.
% is scaled to controls: 0 for no effect and ±100 for the full control effect.

This experiment deals with Cytochrome P450 2C9 (Homo sapiens) (UniProt P11712). In words: Cytochrome panel assay with activity outcomes. The conditions noted are these: recombinant CYP, pro-luciferin dealkylation, luminescence, p450-cyp2c9; series mostly up to 57.1 µM.
Sequence of Cytochrome P450 2C9 (Homo sapiens) (P11712 whole entry, looked up): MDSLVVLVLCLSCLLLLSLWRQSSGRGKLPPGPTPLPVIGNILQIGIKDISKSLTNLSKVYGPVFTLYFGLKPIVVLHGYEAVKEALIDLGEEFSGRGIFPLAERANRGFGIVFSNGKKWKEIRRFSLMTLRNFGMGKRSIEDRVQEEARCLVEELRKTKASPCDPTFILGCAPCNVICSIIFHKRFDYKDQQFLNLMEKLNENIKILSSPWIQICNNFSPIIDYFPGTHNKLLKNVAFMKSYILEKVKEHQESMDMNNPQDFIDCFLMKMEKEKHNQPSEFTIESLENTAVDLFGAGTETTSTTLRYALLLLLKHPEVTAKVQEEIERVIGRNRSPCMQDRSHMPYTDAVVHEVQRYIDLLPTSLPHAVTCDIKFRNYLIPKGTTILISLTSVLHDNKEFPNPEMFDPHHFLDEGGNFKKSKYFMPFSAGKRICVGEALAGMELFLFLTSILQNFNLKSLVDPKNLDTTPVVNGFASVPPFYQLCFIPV
With `CCOc1cc(CN2CCN(c3ccc(C(C)=O)cc3)CC2)ccc1OC`, the AC50 entry is “inactive”.

For `CCCNC(=O)CSc1nc(-c2cccs2)cc(C(F)(F)F)n1`, the AC50 is 2.82 µM (active).

On to `CCC(CC)c1nnc(NC(=O)c2cccc(S(=O)(=O)N3CCc4ccccc43)c2)s1`, for which the AC50 was 1.58 µM (active).

`COc1ccc(/C=N/NC(=O)c2ccn[nH]2)cc1COc1ccc(Cl)cc1`: the AC50 was 12.6 µM (active).

For the compound `CC(C)NC(=O)N1CCCC2(CCN(C(=O)c3cc(C(F)(F)F)cc(C(F)(F)F)c3)CC2)C1`, the AC50 result was “inactive”.

As for `Cn1c(=O)[nH]c(=O)c2c1nc(CN1CCOCC1)n2CCCO`, the AC50 entry is “inactive”.

Consider `O=C(CSc1nc2ccccc2c(=O)n1Cc1ccccc1)NCc1ccco1`, for which the AC50 result is “inactive”.

Turning to `FC(F)(F)c1ccccc1-c1cncnc1NCCN1CCOCC1`, the activity, negative = inhibition is -5.4% [at 2.29 µM].

As to `C[C@@]1(C(=O)O)NCCc2cc(O)c(O)cc21`, the AC50 entry was “inactive”.

Take `Cc1cccc(C)c1NC(=O)C(c1ccc(Cl)cc1Cl)N1CCCCC1` (stereo unspecified): the AC50 was 14.1 µM (active).

On to `CN1CCN(Cc2nc3cccc4c3c([n+]2[O-])-c2ccccc2-4)CC1`, for which the activity, negative = inhibition is -11.8% [at 11.4 µM].

With `CN1CCN(C(c2ccccc2)c2ccccc2)CC1`, the activity, negative = inhibition was -7.31% [at 25.6 µM].

On to `O=c1c2ccccc2sc2c(CO)ccc(NCCN3CCCCC3)c12`, for which the activity, negative = inhibition was 17.3% [at 11.4 µM].

On to `CC(C)NC(=O)CC(=O)N/N=C/c1ccc(F)cc1`, for which the AC50 entry was “inactive”.

With `COc1ccc(C(=O)Nc2cccc3c2C(=O)NC3=O)cc1S(=O)(=O)N1CCOCC1`, the AC50 result was “inactive”.

Regarding `CCCCCCc1c(C[C@H](N)C(=O)O)o[nH]c1=O`, the AC50 result was “inactive”.

In the case of `Cc1cccc(C)c1OC[C@@H](N)C(C)C`, the AC50 entry is “inactive”.

On to `Cc1cc(Cc2cc(Cc3cc(C)cc(C(C)(C)C)c3O)c(C)cc2C)c(O)c(C(C)(C)C)c1`, for which the AC50 was 3.16 µM (active).

For the compound `Cc1ccc(OC[C@H](O)[C@H](C)NC(C)C)c2c1CCC2`, the AC50 entry was “inactive”.

Take `Cc1ccc2[nH]c3c(c2c1)CN(C(=O)CN1c2ccc(F)cc2CCC1C)CC3` (stereo unspecified): the AC50 is 10 µM (active).

Turning to `Cc1cc(C)n(-c2nc(NC(C)C)nc(NC(C)C)n2)n1`, the AC50 entry was “inactive”.

As to `O=c1ccn([C@@H]2O[C@@H](COP(=O)(O)OP(=O)(O)O)[C@H](O)[C@@H]2O)c(=O)[nH]1`, the AC50 entry was “inactive”.

As to `Cc1ccccc1Oc1ncnc2oc(-c3ccccc3)cc12`, the concentration at half-maximal activity (AC50) was 3.98 µM (active).

As to `COCCn1c(=O)c(-c2cccc(C#N)c2)nc2cnc(OCc3ccccc3)nc21`, the AC50 was 10 µM (active).

For `COCC(=O)Oc1c(S(=O)(=O)c2ccc(C)cc2)c(C)nn1-c1ccccc1`, the AC50 was 1.78 µM (active).

As for `COC(=O)c1ccccc1Oc1c(F)c(F)nc(N2CCOCC2)c1F`, the AC50 was 15.8 µM (active).

What is called AC50 is the concentration at which the activity in the assay is half-maximal.
